Results: PubChem BioAssay (NCI)
About 79,000 compounds went through this panel and 15% of them were active in at least one assay; those are over-represented in the sample as a whole. Activity calls are given as the source filed them. Cut-off read from the data, not from the text of the source: active = growth inhibition above about 70%; inactive = the rest.

Columns and labels:
[1] = NCI Yeast Anticancer Drug Screen. Data for the rad50 strain (AID 155);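 note: 0% = growth of vehicle-only cultures of the same strain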; details: S. cerevisiae rad50 strain growth inhibition; at 50.0 µM; active compounds read high
Outline: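 Compounds were tested on a yeast strain with an engineered DNA damage repair alteration; the reported value is growth inhibition normalised to vehicle treatment.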

[2] = NCI Yeast Anticancer Drug Screen. Data for the mec2-1 strain (AID 157); details: S. cerevisiae mec2-1 strain, at 50.0 µM, active compounds read high
Outline: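 Using mec2-1 yeast: add compound, measure growth, express inhibition versus vehicle-treated cultures.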

[3] = NCI Yeast Anticancer Drug Screen. Data for the sgs1 mgt1 strain (AID 161);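 note: 0% = growth of cultures given vehicle only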; details: S. cerevisiae sgs1 mgt1 strain, at 50.0 µM, active compounds read high
Outline: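 Growth of a repair-deficient yeast mutant was monitored after compound treatment and expressed as inhibition relative to vehicle-treated cultures.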

[4] = NCI Yeast Anticancer Drug Screen. Data for the cln2 rad14 strain (AID 165);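 note: 0% = growth equal to vehicle treated cultures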; details: S. cerevisiae cln2 rad14 strain, at 50.0 µM, active compounds read high
Outline: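 Yeast strain cln2 rad14, bearing defects in cell cycle control and DNA repair, serves as the test system; values reflect growth inhibition compared with vehicle.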

[5] = NCI Yeast Anticancer Drug Screen. Data for the bub3 strain (AID 167); details: S. cerevisiae bub3 mutant strain, at 50.0 µM, active compounds read high
Outline: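 Growth of a checkpoint-deficient yeast mutant is measured after compound exposure. Values represent inhibition relative to vehicle.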

[6] = NCI Yeast Anticancer Drug Screen. Data for the mlh1 rad18 strain (AID 175); details: S. cerevisiae mlh1 rad18 strain growth inhibition; at 50.0 µM; active compounds read high
Outline: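 Steps: expose repair-defective yeast to compound; measure growth; express inhibition against vehicle-treated controls.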

Measured: growth inhibition

CC1c2ccccc2CC(CCN(C)C)c2ccccc21 (stereo unspecified)
inactive: [1] 8.1% | [2] -12.8% | [3] 34% | [4] 13.4% | [5] 28.6% | [6] -20.3%

CN(C)CC1CCc2ccccc2C1=O (stereo unspecified)
inactive: [1] -16.1% | [2] -37.2% | [3] -46.8% | [4] -2.05% | [5] -52.1% | [6] -48.1%

O=C1c2ccccc2C(=O)N1c1ccc(Cl)cc1
inactive: [1] 3.5% | [2] 9.9% | [3] 12.6% | [4] 1.2% | [5] 22.8% | [6] 6.85%

N=C1CCCS1
inactive: [1] -7.05% | [2] -2.35% | [3] -7.1% | [4] -6.3% | [5] -49.5% | [6] -4.7%

CCCCC[N+](CCCCC)(CCCCC)CCCCC
inactive: [1] -10.8% | [2] -16.4% | [3] -27.4% | [4] 8.4% | [5] 14% | [6] -13.5%

O=[N+]([O-])c1ccc(N/N=C2/CC(c3ccccc3)C(c3ccccc3)=C2Cl)c([N+](=O)[O-])c1 (stereo unspecified)
inactive: [1] 26.2% | [2] 15.6% | [3] 9.45% | [4] 24.4% | [5] -1.75% | [6] 15.7%

Cc1ccc(S(=O)(=O)N/N=C2\CCC3(C)C(CCC4C3CCC3(C)C(C(C)CCCC(C)C)CCC43)C2)cc1 (stereo unspecified)
inactive: [1] 42.3% | [2] 17.8% | [3] 35.3% | [4] 27.6% | [5] -4% | [6] 33.9%

CCOC(=O)C(=CNc1cc(C(F)(F)F)ccc1N1CCOCC1)C(=O)OCC
inactive: [1] -1.4% | [2] -15.2% | [3] -9.5% | [4] 18.6% | [5] 2.25% | [6] -0.1%

Cc1cc[n+](C)c(-c2ccccc2)c1
inactive: [1] 5.65% | [2] -2.25% | [3] 7% | [4] 21.2% | [5] 5.9% | [6] 11.6%

C=CCOC(=O)C(C)OC(=O)/C(Cl)=C/C(=O)O (stereo unspecified)
inactive: [1] -2.45% | [2] 7.25% | [3] 16.4% | [4] -29.4% | [5] 10.5% | [6] 6.15%

Nc1c(Cl)ncnc1NCCCCCCCCCCCCNc1ncnc(Cl)c1N
inactive: [1] -6.4% | [2] 1.75% | [3] 26.1% | [4] -8.95% | [5] -9.7% | [6] 1.85%

CCCCCCCCCCCCCCCC(=O)OCC1OC(n2cc(F)c(=O)[nH]c2=O)C(NC(=O)N(CCCl)N=O)C(O)C1O (stereo unspecified)
inactive: [1] -16.1% | [2] -31.8% | [3] -16.6% | [4] -2.1% | [5] -24.4% | [6] -23.1%

COc1cc(CN=c2nc(N(C)C)ss2)cc(OC)c1OC
inactive: [1] -27.8% | [2] -11.2% | [3] 9.15% | [4] -3.35% | [5] -11.6% | [6] -4.35%

COC(=O)C(NC(=O)c1ccccc1)C(c1c(O)cc(O)cc1O)P(=O)(OC)OC (stereo unspecified)
inactive: [1] -4.75% | [2] 10.3% | [3] 12.4% | [4] 3.35% | [5] 1% | [6] 18%

O=C(O)/C(=N\O)c1cnnn1-c1ccccc1
inactive: [1] -5.95% | [2] 11.9% | [3] -8.45% | [4] 3.35% | [5] -17.6% | [6] -25.9%

O=C(Nc1ccccc1)Oc1ccc(C2CCCCC2)cc1
inactive: [1] 14.7% | [2] 22.1% | [3] 8.2% | [4] 0.95% | [5] 23.3% | [6] 54.6%

CN(C)CCNC(=O)c1cccc(C(=O)Nc2ccccc2)c1[N+](=O)[O-]
inactive: [1] 13.7% | [2] -12.6% | [3] -7.7% | [4] 20.4% | [5] -9.95% | [6] -41.6%

O=c1ccnc2c1ccc1[nH]cccc12
inactive: [1] 1.35% | [2] 6.25% | [3] -13.9% | [4] 1% | [5] 8.6% | [6] 13.3%

COC1/C=C/OC2(C)Oc3c(C)c(O)c4c(O)c(c(/C=N/N5CC(C)N(C(=O)c6ccccc6)C(C)C5)c(O)c4c3C2=O)NC(=O)C(C)=C/C=C/C(C)C(O)C(C)C(O)C(C)C(OC(C)=O)C1C (stereo unspecified)
inactive: [1] -5.8% | [2] -13.6% | [3] -23.8% | [4] 24.6% | [5] 25.2% | [6] 5.45%

CCN(CC)CC(O)c1cccc2cc(Cl)ccc12 (stereo unspecified)
inactive: [1] -3.25% | [2] -8.85% | [3] 28% | [4] -15.2% | [5] -2.55% | [6] -14%

COc1ccc(-c2cc3c(c4cc(OC)ccc24)C(=O)OC3=O)cc1
inactive: [1] -29.1% | [2] -5.1% | [3] 20.6% | [4] 1% | [5] 4.4% | [6] -15.1%

O=[N+]([O-])c1ccc(N=C/C=C\Nc2ccc([N+](=O)[O-])cc2)cc1
inactive: [1] 6.8% | [2] 14.8% | [3] 11.2% | [4] -13.4% | [5] 6.85% | [6] 14.8%

COc1ccc(/C=C2/CSC/C(=C/c3ccc(OC)c(OC)c3)C2=O)cc1OC
inactive: [1] -16.2% | [2] 11.7% | [3] 6.8% | [4] -40.8% | [5] 10.2% | [6] -1.35%

CN(NC(=O)c1cccs1)C1=NCCN1
inactive: [1] -25.9% | [2] -23.2% | [3] -24.9% | [4] 7.25% | [5] 18.4% | [6] -7.7%

Nc1nc(-c2ccccc2)[nH]c(=O)n1
inactive: [1] -3.3% | [2] -0.45% | [3] -37% | [4] -62.8% | [5] -22.4% | [6] -33%

COc1c2c(c3ccccc3c1O)C1C=CC2C1 (stereo unspecified)
inactive: [1] 7.6% | [2] 7.6% | [3] -37.7% | [4] -5.25% | [5] 0.25% | [6] -16.3%

O=C1N=C2SCCCN2C1(c1ccccc1)c1ccccc1
inactive: [1] 4.2% | [2] 21.2% | [3] -3.4% | [4] -7% | [5] 0% | [6] 6.9%

N#CCCn1c2ccccc2c2ccccc21
inactive: [1] -6.45% | [2] 27.5% | [3] 2.95% | [4] 26.5% | [5] -1.65% | [6] -0.5%

Nc1ccc(Cl)cc1N=Cc1ccccc1[N+](=O)[O-]
inactive: [1] 35.5% | [2] 13.8% | [3] 49.5% | [4] -47.5% | [5] 17.6% | [6] 12.9%

Cc1c(N2CCCC2)cc2c(c1-n1cccc1)C(C)(C)CC2(C)C
inactive: [1] -21% | [2] -14.2% | [3] 1.55% | [4] 16.3% | [5] 6.7% | [6] 2.8%

O=C(Cc1nc2ccccc2[nH]c1=O)c1cccnc1
inactive: [1] -0.5% | [2] 8.25% | [3] 13.2% | [4] 1.55% | [5] -4.75% | [6] 16.3%

C/C(=N\S(=O)(=O)c1ccc([N+](=O)[O-])cc1)OCC(C)C
inactive: [1] 11.2% | [2] -8.4% | [3] 14.7% | [4] -47.9% | [5] 10.7% | [6] 2.25%

C=C1C(OC(=O)/C=C/c2ccccc2)CC(OC(C)=O)C2(C)C1CC1CC(OC(C)=O)C(C)=C(C(OC(C)=O)C2OC(C)=O)C1(C)C (stereo unspecified)
inactive: [1] 38.5% | [2] 6.35% | [3] 14.1% | [4] 21.4% | [5] 25.4% | [6] 24.5%

CC12CCC(C1)C(C)(C)/C2=N\O (stereo unspecified)
inactive: [1] -16.2% | [2] -13.8% | [3] 2.55% | [4] 4.85% | [5] 0.05% | [6] 2.65%

c1ccc2c(c1)ncn2C1CCCCO1 (stereo unspecified)
inactive: [1] 4.7% | [2] -9.8% | [3] -16.8% | [4] 0.9% | [5] -7.45% | [6] -38.3%

COc1ccc(/C=C/c2c([N+](=O)[O-])c(=O)n(C)c(=O)n2C)cc1
inactive: [1] -14.7% | [2] 0.95% | [3] -3.1% | [4] 16.1% | [5] 2.65% | [6] -10.2%
